# Screening results: PubChem, National Center for Advancing Translational Sciences (NCATS)
# A selection: hits, their analogues and other compounds. The true share with any hit is near 3%.
# GRP78 ERSR act: ER stress response induction in glioma; U87-MG GRP78 promoter luciferase reporter, 16 h; Potency, µM, for the others: at the highest dose activation, most hits filed as activators; actives 0.02% (n = 420,000); further: potency means the concentration at half of the fitted maximal effect; series mostly up to about 76 µM; % of control where 0% means no effect; nearly all actives have a fitted effect of over 35% in size
#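 ERSR induction read as luciferase luminescence (Bright-Glo, 10 min at room temperature) in stably transfected human U87-MG glioma cells exposed to compounds for 16 h, using GRP78 as sensor.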
# Nrf2 ARE act: Nrf2 pathway activation. AREc32 ARE-luciferase reporter (MCF7-derived line), luminescence, 24 h. Potency, µM (series often up to 46.1 µM), for inactives: at the top dose activation, actives largely listed as activators. actives 0.31% (n = 410,000). AID 624171; further: potency means the concentration at half of the fitted maximal effect; % of control where 0% means no effect; nearly all actives have a fitted effect of over 65% in size
#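 AREc32_Fluc, 1000 cells/well, OPTI-MEM + 5% FBS, o/n 37 deg C 5% CO2; 23 nL cpd by pin tool, 24 hr; Steady-Glo 30 min RT, luminescence.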
# DRD3 agonist: D3 dopamine receptor (human) agonism. D3R DiscoveRx beta-arrestin cells, luminescence, 90 min. actives 0.58% (n = 410,000). max activation, %; in the data active means max activation above about 30%; further: 0% is about no effect
# Target sequence (P35462 whole entry, looked up): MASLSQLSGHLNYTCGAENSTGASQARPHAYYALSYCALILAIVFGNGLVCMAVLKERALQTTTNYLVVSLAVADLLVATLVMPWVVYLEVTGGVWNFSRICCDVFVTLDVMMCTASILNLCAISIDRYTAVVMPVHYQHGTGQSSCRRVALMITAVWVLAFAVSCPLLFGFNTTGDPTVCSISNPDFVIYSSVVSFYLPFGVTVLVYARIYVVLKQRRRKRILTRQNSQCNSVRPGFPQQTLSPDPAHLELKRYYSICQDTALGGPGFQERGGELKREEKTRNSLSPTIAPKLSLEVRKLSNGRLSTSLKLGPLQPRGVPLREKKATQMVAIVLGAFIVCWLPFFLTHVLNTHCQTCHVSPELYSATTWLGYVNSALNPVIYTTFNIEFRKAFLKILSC
#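 Cells at 1500/well, incubated overnight, then treated with pinned compounds (dopamine as control) for 90 min at 37 degrees C. DiscoveRx reagent added for 30 - 60 minutes at room temperature; luminescence read.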
# DRD3 antagonist: blocks the human D3 dopamine receptor; P35462; D3R cells, DiscoveRx beta-arrestin luminescence, antagonist mode; hits give low values; max response, negative = inhibition, %; actives 2.5% (n = 360,000); in the data active means max response below about -50%; inconclusive means no clear call, values can overlap the other calls; further: on the % scale 0 is the no-effect control and ±100 the full control effect
#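 Cells plated overnight at 1500 cells/well, then exposed to library compounds with dopamine controls for 90 minutes at 37 degrees C. DiscoveRx reagent added for 30–60 minutes at room temperature; luminescence read, quantitative HTS format.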
# Starred values were filed as active, the others as inactive; ? = inconclusive; nt = no result shown; ! = repeats disagree. Unless noted, the call rests on the fitted dose curve; in most records, active means well fitted curve in the direction sought with a large enough effect; inconclusive means small, poorly fitted or top-dose-only effect, or another doubt; inactive means no such curve, though single readings can be large; an effect the other way counts as inactive or inconclusive.
SMILES,GRP78 ERSR act,Nrf2 ARE act,DRD3 agonist,DRD3 antagonist
COc1ccc(C(=O)CC(=O)c2ccc(C(C)(C)C)cc2)cc1,-2%,0%,-38,5
O=C(Cn1cnc2c(NCc3ccccc3)ncnc21)NCCCc1ccccc1,1%,4%,-7,1
COc1ccc(-c2[nH]ncc2C(=O)NCc2cccc(F)c2)cc1,nt,0%,1,nt
CC(C)NS(=O)(=O)c1ccc(NC(=S)NC(=O)c2cccc([N+](=O)[O-])c2)cc1,-2%,4%,-59,-94*
COc1ccccc1C1CN(Cc2cccc(C)n2)Cc2ccccc2O1 (configuration not stated),-4%,nt,nt,nt
CCC(=O)Nc1ccccc1-c1nnn(CC(=O)N2c3ccccc3CC2C)n1 (configuration not stated),-2%,0%,-11,-17
Cc1ccc(NC(=O)Cn2ncc(Cl)c(Cl)c2=O)cc1S(=O)(=O)N1CCCCC1,-16%,?,-14,-58*
O=S(=O)(CCSc1nc2ccccc2o1)c1nc2ccccc2s1,-14%,-3%,-11,-62*
COc1ccc(OCC(=O)N2CCc3ccccc3C2)cc1,0%,2%,-4,-19
O=S(=O)(Nc1ccc(S(=O)(=O)Nc2ccccc2)cc1)c1ccccc1,-3%,0%,-3,13
Cc1cccc2c(N3CCCC3)nc(CNS(=O)(=O)c3ccccc3Cl)nc12,-5%,nt,nt,nt
COc1ccc(C2(O)CCN(CCCCOc3ccccc3)CC2)cc1,-1%,0%,-34,-90*
Cc1ccc(S(=O)(=O)Nc2cccc3ncccc23)s1,?,?,-25,-77*
O=C(Cn1nc(CNc2ccc(Cl)cc2)[n+]2c1CCCCC2)c1ccccc1,-4%,0%,-15,12
O=[N+]([O-])c1ccc(Sc2cccc[n+]2[O-])c2nonc12,-13%,-3%,-60,-116*
Cc1cc(OCCCCCN2CCCC2)ccc1Cl,0%,0%,-28,-25
O=C(Nc1ccccc1-c1cn2c(CN3CCNCC3)csc2n1)c1cnc2ccccc2n1,-12%,nt,nt,nt
CCN1C(=O)c2ccccc2S(=O)c2ccc(C(=O)NCc3ccc(Cl)cc3)cc21 (configuration not stated),0%,-3%,-24,nt
Cc1ccc(Cl)cc1-n1c(=O)cc(N2CCN(c3ccc(F)cc3)CC2)[nH]c1=O,-4%,-1%,9,nt
COc1ccc(C2(O)CCN(C(=O)Cc3cccnc3)CC2)cc1,-5%,-1%,1,9
Cc1c(C(=O)NCC(C)(C)N2CCOCC2)cnn1-c1nccc(-c2cccs2)n1,-1%,nt,nt,nt
O=C(Cc1ccc(OCCCc2ccccc2)cc1)NO,-5%,nt,nt,nt
O=C1N/C(=C/c2ccc(N3CCOCC3)o2)C(=O)N1c1cccc(Cl)c1,-14%,21%,-12,-75*
COc1cccc(Cn2c(=O)n(CCc3ccccc3)c(=O)c3c2c2cc(OC)ccc2n3C)c1,3%,0%,7,nt
COC(=O)c1[nH]c2ccccc2c1NC(=O)CCN1CCSCC1,-4%,-1%,1,-57*
SMILES,GRP78 ERSR act,Nrf2 ARE act,DRD3 agonist,DRD3 antagonist
Cc1cc(CNC(=O)c2cnn(-c3ncc4c(n3)-c3ccccc3CC4)c2C2CC2)on1,9%,nt,nt,nt
COc1ccc(-c2nnc(Nc3nc4c(OC)cccc4s3)o2)cc1,6%,6%,-3,-9
O=C(CSc1cccc[n+]1[O-])Nc1cc(Cl)ccc1[N+](=O)[O-],-5%,?,2,22
CCn1nc(C(=O)Nc2ccc3nc(C)sc3c2)c2ccccc2c1=O,14%,4%,1,-86*
COC(=O)c1c(-c2ccc(OC)cc2)sc2cc3c(cc12)OCO3,2%,4%,19,98
CCC1CN(CCNC(=O)c2cccc3nccnc23)Cc2cc(OC)ccc2O1 (configuration not stated),-3%,nt,nt,nt
CN(Cc1ccccc1)c1cc2c(c3c1ccn3C)C1CCC2C1 (configuration not stated),-1%,1%,6,-12
COc1ccccc1N1CCN(C(=O)c2cc3c(-c4ccccc4F)nn(C)c3s2)CC1,-4%,-1%,56*,nt
CC(CCc1ccccc1)NC(=O)CN1CCN(Cc2ccccc2)C1=O (configuration not stated),-4%,0%,31*,26
Cc1cccc(C(=O)NCc2nc(-c3cccc(NC(=O)c4ccoc4C)c3)oc2C)n1,0%,nt,nt,nt
Cc1ccccc1Cc1c(C)nc2c(C(=O)N3CCN(Cc4ccc5c(c4)OCO5)CC3)cnn2c1C,-1%,0%,-4,-60*
O=C(Nc1ccccc1)C(Cl)C(=O)c1ccccc1 (configuration not stated),5%,14µM*,-18,-17
O=c1c2ccccc2[nH]c(=S)n1CCN1CCc2ccccc2C1,-1%,5%,-27,-90*
CCN(CC)c1ccc(-n2cc3c(=O)n(C)c(=O)n(C)c3c2)cc1,?,3%,-4,-55*
COc1ccc(NC2=C(Cl)C(=O)N(CCc3ccccc3)C2=O)cc1,5%,?,-2,-23
O=C(O)c1ccccc1-c1ccc(C=c2sc3nc4cc(Br)cnc4n3c2=O)o1,-2%,7%,-10,-55*
Cc1ccc(Sc2ccc(CO)cc2[N+](=O)[O-])cc1,6%,4%,-8,?
CCOc1ccc2c(c1)-c1c(ssc1=S)C(C)(C)N2,0%,2%,-10,-74*
Fc1ccc(CN2CCN3CCCC3C2C2CCCCC2)cc1F (configuration not stated),-6%,5%,-13,-78*
Cc1cc(C)n(-c2cccc(C(=O)NCC3Cc4cccc(-c5cccnc5)c4O3)c2)n1 (configuration not stated),-2%,nt,nt,nt
Cc1ccc(C(=O)CCC(=O)OCc2nnc(-c3ccccc3)o2)cc1,0%,4%,3,-60*
COC(=O)c1ccc(NC(=O)c2nc(S(=O)(=O)Cc3cccc(C)c3)ncc2Cl)cc1,-19%,?,-28,-53*
O=C(NCCCN1CCN(c2ccc(F)cc2)CC1)NC12CC3CC(CC(C3)C1)C2,-5%,1%,-1,-82*
O=C1C(=O)N(CCS(=O)(=O)c2ccccc2)c2ccc(Cl)cc21,3%,23%,-23,-75*
CC1(C(=O)NC2CCN(Cc3ccccc3)CC2)CCN1CCc1ccccc1 (configuration not stated),-7%,1%,-21,-85*
